Only a selection was taken, and hits are over-represented in it overall.
GluA2 TARP mod: modulators of GluA2-stargazin AMPA receptor complexes, primary screen, cell-based, membrane potential dye | Voltage-dependent calcium channel gamma-2 subunit (Mus musculus) + Glutamate receptor 2 … | HEK293 GluA2+stargazin, membrane potential dye (FDSS), glutamate EC50; hits were called plate by plate, in both directions | calls only at 30 µM | hit rate 3.5% among 40,000;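 active means any of four per-well response measures lying three or more SD from its plate-wide compound average, in either direction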
GIRK2 act: activators of NPY4-receptor-primed GIRK2 channels, summary, cell-based, HEK293, thallium flux; G protein-activated inward rectifier potassium channel 2 (Homo sapiens), P48051; HEK293 GIRK2/NPY4 cells, thallium flux fluorescence; activation (% efficacy), % for hits at 37.5 µM; 34,000 tested, under 10 active; AID 1259324, 2017;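 active means primary screen hit, no activity in plain HEK293 cells, and in GIRK2-only cells above 5% efficacy rising with concentration; inactive means the rest, including fluorescent compounds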;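 further: efficacy is normalized control-subtracted fluorescence 15 s after thallium addition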
Target sequence (P48051 whole entry, looked up): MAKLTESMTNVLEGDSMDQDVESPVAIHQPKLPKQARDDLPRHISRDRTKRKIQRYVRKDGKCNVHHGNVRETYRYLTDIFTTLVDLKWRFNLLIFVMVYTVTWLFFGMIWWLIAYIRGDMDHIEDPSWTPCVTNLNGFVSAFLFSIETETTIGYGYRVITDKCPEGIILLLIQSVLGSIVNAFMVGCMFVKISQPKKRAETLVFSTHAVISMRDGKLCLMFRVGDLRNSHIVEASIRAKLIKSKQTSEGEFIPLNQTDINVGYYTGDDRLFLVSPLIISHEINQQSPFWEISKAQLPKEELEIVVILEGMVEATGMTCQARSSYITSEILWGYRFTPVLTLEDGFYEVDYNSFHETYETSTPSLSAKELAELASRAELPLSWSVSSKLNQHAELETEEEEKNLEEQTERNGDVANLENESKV
Each line names hits and unclear results; the compound was inactive in the other large screens; [ ] = remark or other dose.

N#Cc1c(NC(=O)c2cc3ccccc3o2)sc2c1CCN(Cc1ccccc1)C2	GluA2 TARP mod active (no result: GIRK2 act)
Cc1ccc(-n2ccnc2N2CCN(C(=O)c3ccc(C)c(C)c3)CC2)cc1	GluA2 TARP mod active
CSc1ccccc1NC(=O)Cn1c(-c2cnccn2)nc2ccccc21	GluA2 TARP mod active
O=C(Nc1ccc(F)c(F)c1)c1sccc1S(=O)(=O)N1CCN(c2ccccc2)CC1	GluA2 TARP mod active
CN(C)S(=O)(=O)N1CCC(c2nnc(-c3ccc(F)cc3)o2)CC1	none
O=C(Nc1ccccc1)N1CCC(c2nnc(-c3ccco3)o2)CC1	none
CS(=O)(=O)N1CCC(C(=O)Nc2nc3c(Cl)c(Cl)ccc3s2)CC1	none (no result: GluA2 TARP mod)
CSc1ccccc1NC(=O)C(=O)NCC1CCN(Cc2ccco2)CC1	none
COc1cccc(COC(=O)c2nnn(-c3ccc(C)cc3)c2C)c1	GluA2 TARP mod active (no result: GIRK2 act)
O=C(NCC1CCN(C(=O)c2ccccc2F)CC1)c1ccc2nsnc2c1	none
CCCCC1CCC(C(=O)NCc2nc(C)no2)CC1 (stereo unspecified)	none (no result: GluA2 TARP mod)
CC(C)(C)NC(=O)N1CCC(CNC(=O)COc2ccc(F)cc2)CC1	none (no result: GluA2 TARP mod)
O=C(NCCc1c[nH]c2ccccc12)C(=O)c1cn(CC(=O)N2CCOCC2)c2ccccc12	none (no result: GIRK2 act)
CSc1ccccc1C(=O)Nc1ccc2c(c1)CN(C(=O)c1ccco1)CC2	none
Cc1nc(NC(=O)c2cccc(Br)c2)sc1C	GluA2 TARP mod active
Cn1c(=O)c2c(nc3n(CCN4CCOCC4)c(-c4ccccc4)cn23)n(C)c1=O	GluA2 TARP mod active (no result: GIRK2 act)
COc1ccccc1C(=O)NCCNc1ccc(Nc2cccc(C)n2)nn1	none (no result: GluA2 TARP mod)
CCOC(=O)C1CCN(C(=O)Cc2csc(Nc3cccc(C(F)(F)F)c3)n2)CC1	GluA2 TARP mod active
COc1ccc(CC(=O)Nc2nc(-c3ccc(C)c(C)c3)cs2)cc1	none (no result: GIRK2 act)
CC(O)CNc1nc2c(c(=O)[nH]c(=O)n2C)n1CC(O)COc1ccc(Cl)cc1 (stereo unspecified)	none (no result: GIRK2 act)
Cc1cc(NC(=O)CSc2nnc(N3CCN(C(=O)Cc4cccs4)CC3)s2)no1	GluA2 TARP mod active
CCCC(=O)NCCOc1ccc2nnc(-c3ccc(OC)c(OC)c3)n2n1	GluA2 TARP mod active
CCc1ccc(Oc2cc(N3CCC(C(=O)NCc4cccc(Cl)c4)CC3)ncn2)cc1	none
O=C(NCCn1ncc2c(N3CCCCCC3)ncnc21)C(=O)c1c[nH]c2ccccc12	none (no result: GIRK2 act)
COc1ccc(N2CCN(CCn3c(C)cn4c5c(=O)[nH]c(=O)n(C)c5nc34)CC2)cc1	none (no result: GIRK2 act)
CNS(=O)(=O)c1ccc(C(=O)Nc2cccc(C(F)(F)F)c2)o1	GluA2 TARP mod active
Cc1ccc(N2CCCS2(=O)=O)cc1NC(=O)Nc1ccc(Cl)c(Cl)c1	none
O=C1c2cc(NC(=O)C3(c4cccs4)CCCC3)ccc2OCCC2CCCCN12 (stereo unspecified)	GluA2 TARP mod active
Cn1cccc1C(CNC(=O)C(=O)Nc1ccon1)N1CCCCCC1 (stereo unspecified)	none
CC(=O)N1CCN(c2oc(-c3ccccc3)nc2S(=O)(=O)c2ccccc2)CC1	none
O=C(Nc1ccc(-c2ccc(N3CCOCC3)nn2)cc1)Nc1cccc(Cl)c1	GluA2 TARP mod active
O=C(NCc1ccc(Cl)cc1)NCC1CCN(S(=O)(=O)C2CC2)CC1	none
O=C(NCc1n[nH]c(=O)c2ccccc12)c1cc(=O)c2ccccc2o1	GluA2 TARP mod active
Cc1cc(C)c(N(C)S(=O)(=O)c2cc(N(C)S(=O)(=O)c3ccccc3)c(C)cc2C)c(C)c1	none (no result: GIRK2 act)
CC(C)S(=O)(=O)c1cccc(C(=O)Nc2cccc(-c3nc4ccccc4o3)c2)c1	none
COc1ccccc1C1C=C(c2ccc(Cl)cc2)Nc2nc(NS(C)(=O)=O)nn21 (stereo unspecified)	none (no result: GIRK2 act)
CCCC(=O)NCCOc1ccc2nnc(-c3cccc(OC)c3)n2n1	none
COc1ccc(-c2ccc(=O)n(CCNC(=O)c3ccc(S(=O)(=O)N4CCCCC4)cc3)n2)cc1	GluA2 TARP mod active (no result: GIRK2 act)
O=C(Nc1ccc(N2CCCS2(=O)=O)cc1)Nc1ccc(Cl)c(Cl)c1	GluA2 TARP mod active
O=C(CSc1nc(=O)n(CC2CCCO2)c2c1CCCC2)Nc1ccc(F)cc1F (stereo unspecified)	GluA2 TARP mod active
COc1ccccc1NC(=O)c1ccc(=O)n(Cc2cccc([N+](=O)[O-])c2)c1	none
O=C(CSc1nc(=O)n(CCO)c2c1CCC2)Nc1ccc(F)c([N+](=O)[O-])c1	GluA2 TARP mod active
COc1cccc(C(=O)Nc2nnc(-c3cc(C)nn3C)o2)c1OC	none (no result: GluA2 TARP mod)
O=C(NCc1cccs1)NCC1CCN(C(=O)c2cc3ccccc3o2)CC1	none
CCOCCn1c(-n2nc(C)cc2C)nc2c1c(=O)n(Cc1cccc(C)c1)c(=O)n2C	GluA2 TARP mod active
CC(C)c1ccc(OCC(=O)N(Cc2ccccn2)Cc2ccco2)cc1	none (no result: GluA2 TARP mod)
COc1ccc(Cl)cc1-n1nnc(C(=O)NCCO)c1C	none
CS(=O)(=O)c1cccc(C(=O)Nc2nnc(-c3ccc(Br)s3)o2)c1	none
C=CCNC(=O)CC1Nc2cc(C)c(C)cc2NC1=O (stereo unspecified)	none (no result: GluA2 TARP mod)
CN(C)C(CNC(=O)c1ccc2ccccc2c1)c1cccs1 (stereo unspecified)	none
COC(=O)c1ccc(C(=O)Nc2nnc(-c3cc(C)n(C)n3)o2)cc1	none
O=C(NCCC(O)c1ccco1)NC1CCCCC1 (stereo unspecified)	none
O=C(c1ccco1)N(CCN1CCOCC1)c1nc2ccc(Cl)cc2s1	GluA2 TARP mod active (no result: GIRK2 act)
COc1ccc(OC)c(S(=O)(=O)Nc2ccc3c(c2)N(S(C)(=O)=O)CCC3)c1	none (no result: GIRK2 act)
COc1ccc(C(=O)NCc2nc(C)no2)c(OC)c1	none (no result: GluA2 TARP mod)
COc1cc(-c2nnc(NC(=O)c3cc(C)n(C)n3)o2)cc(OC)c1OC	GluA2 TARP mod active
CN(C)C(=O)Cc1ccc(NC(=O)Cc2ccc(Cl)cc2)cc1	none
CS(=O)(=O)Nc1cccc(NC(=O)C2CN(C(=O)c3cnccn3)C2)c1	none
COc1cc(NC(=O)c2ccc(OC(C)C)cc2)ccc1N1CCCC1=O	none
O=C(NCC1CCN(C(=O)c2cc3ccccc3o2)CC1)c1ccc2nsnc2c1	GluA2 TARP mod active
CC(C)c1ccc(NC(=O)Cc2cc(-c3cccs3)on2)cc1	none
COc1ccc(/C(O)=C2\C(=O)C(=O)N(CCCN(C)C)C2c2ccccn2)cc1C (stereo unspecified)	none (no result: GIRK2 act)
Cc1nnsc1C(=O)Nc1ccc2c(c1)N(C(=O)C1CC1)CC2	none
COC(=O)c1sccc1NC(=O)CN1CCCN(Cc2ccccc2)S1(=O)=O	none (no result: GIRK2 act)
Cc1cc(C)c(NC(=O)Cn2c(=O)n(C3CC3)c(=O)c3nscc32)c(C)c1	none
CC(C)N1CCc2c(sc(NC(=O)c3c(F)cccc3F)c2-c2nc3ccccc3s2)C1	none (no result: GIRK2 act)
Cc1cc(C)n(CCNC(=O)Cn2c(-c3cnccn3)nc3ccccc32)n1	none
Cc1cc(N(C)C)nc(NCCNC(=O)c2cnccn2)n1	GluA2 TARP mod active
COc1ccccc1CCNC(=O)c1cnn2c(C(F)F)cc(C)nc12	GluA2 TARP mod active (no result: GIRK2 act)
COc1ccc(C(=O)Nc2nnc(-c3cccs3)o2)cc1OC	GluA2 TARP mod active (no result: GIRK2 act)
O=C(CSc1nc(=O)n(CCCO)c2c1CCC2)Nc1ccc(F)c([N+](=O)[O-])c1	none
O=C(/C=C/c1ccco1)NCC1CCN(Cc2ccsc2)CC1	none (no result: GluA2 TARP mod)
COc1ccc(S(=O)(=O)Nc2ccc3c(c2)N(C(=O)C(C)(C)C)CC3)c(C)c1	none
CN1C(=O)N(C)C2(CCN(C(=O)c3cccc(Cl)c3)CC2)C1=O	none

High-throughput results (PubChem)
